This is a sample that favours compounds with a hit; in the whole collection about 9.3% have one here.
FMDV inh = High Throughput Screening for Foot and Mouth Disease Virus Antivirals. FMDV antiviral cell-based qHTS. actives 1.2% (n = 410,000). AID 1159524, 2015. Potency, µM (top dose mostly 57.9 µM), hits mostly inhibitors; calls by dose curve; tested in HEK293T cells; also: read-out not given here; nearly all actives have a fitted effect of over 45% in size
Sm TGR inh = qHTS Assay for the Inhibitors of Schistosoma Mansoni Peroxiredoxins; Schistosoma mansoni thioredoxin glutathione reductase (TGR), Q962Y6; purified TGR, DTNB reduction, TNB absorbance 405 nm; Potency, µM (doses to about 114 µM), hits mostly inhibitors; actives 3% (n = 360,000); AID 485364, 2010; also: nearly all actives have a fitted effect of over 60% in size
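TGR 20 nM + NADPH 100 uM (dispensed conc.), cpd preinc 15 min RT; start with NADPH (500 uM addition) then DTNB (15 mM addition). Kinetic TNB absorbance, 405 nm filter. Four-parameter Hill fit across titration.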
HCMV inh = qHTS Assay for inhibitors of the human cytomegalovirus (HCMV) | activity change, negative = inhibition, % at 57.5 µM | AID 1259415, 2018 | HFF cells, HCMV-luciferase reporter, 72 h; stronger effect = lower value | actives 4.5% (n = 410,000); in the data active = activity change below about -60%; inconclusive = no clear call, values can overlap the other calls; inactive = above about -39%
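Steps: HFFs plated, 16 h 37C; compounds added; HCMV-luciferase added to MOI 1 PFU/cell; 72 h 37C; OneGlo reagent, 5 min room temperature; luminescence read, normalized to controls.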
HCV inhibitor = qHTS Assay for Inhibitors of Hepatitis C Virus (HCV) | Huh7.5.1 HCVcc-Cre infection, luciferase reporter, 44 h | Potency, µM (top dose mostly 41.8 µM), most hits filed as inhibitors | actives 3.4% (n = 340,000) | AID 651820, 2012
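Infectious HCVcc-Cre (~0.5 moi) was added to cells just after compound, with cells seeded 4 h earlier at 1,000 per well. Luciferase activity after 44 h culture reported infection; substrate was incubated 15 min at room temperature before reading.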
Vaccinia mCherry = qHTS for Stage-Specific Inhibitors of Vaccinia Orthopoxvirus: mCherry Reporter Primary qHTS. Vaccinia virus mCherry reporter infection, fluorescence. Potency, µM (doses to about 36.5 µM), hits mostly inhibitors. actives 0.63% (n = 310,000); calls by dose curve; tested in A549 cells; also: nearly all actives have a fitted effect of over 35% in size
VACV Venus inh = qHTS for Stage-Specific Inhibitors of Vaccinia Orthopoxvirus: Venus Reporter Primary qHTS; Vaccinia virus Venus reporter expression, fluorescence; Potency, µM (top dose mostly 36.5 µM), most hits filed as inhibitors; actives 0.46% (n = 330,000); AID 720580, 2013; calls by dose curve; tested in A549 cells; also: nearly all actives have a fitted effect of over 30% in size
Each line names hits and unclear results; the compound was inactive in the other large screens; ! = not confirmed by another sample. Unless noted, calls follow the shape of the dose curve; as a rule, active = well fitted curve in the direction sought with a large enough effect; inconclusive = small, poorly fitted or top-dose-only effect, or another doubt; inactive = no such curve, though single readings can be large; an effect the other way counts as inactive or inconclusive.

CCCC(O)(c1ccc(Cl)cc1)C(CN1CCOCC1)c1ccccc1 (stereo not given)	HCV inhibitor inconclusive
Cc1ccc(C2c3c(oc4ccccc4c3=O)C(=O)N2c2ccc(C)cn2)cc1 (stereo not given)	none (no result: HCV inhibitor)
Cn1c(SCC2CCCO2)nnc1-c1cccc([N+](=O)[O-])c1 (stereo not given)	HCMV inh inconclusive
COc1ccc(Cc2c(-c3ccc(C)cc3)nc3ccc(Cl)cn23)c(C)c1	VACV Venus inh inconclusive (no result: Sm TGR inh, HCV inhibitor)
CCN(CC)S(=O)(=O)c1ccc(C2CNC(=O)C2)cc1 (stereo not given)	HCMV inh inconclusive
CC(=O)c1cccc(NC(=O)CSc2nnc(C(C)N(C)C)n2Cc2ccccc2)c1 (stereo not given)	Sm TGR inh 25µM
Cc1cc(NC(=O)CSc2nnnn2-c2ccccc2C)no1	HCMV inh -112.8
O=[N+]([O-])c1cc(-c2ncccn2)cs1	none
Cn1ncc([N+](=O)[O-])c1C(=O)Nc1cccc2ccccc12	HCMV inh -63
Cn1c(=O)[nH]c(=O)c2c1nc(N1CCCCCC1)n2CCCSc1nc2ccccc2o1	FMDV inh inconclusive
Cc1ccc(C(=O)NCCCNC(=O)c2cccnc2)cc1	none
COC(=O)c1ccccc1NC(=O)CS(=O)(=O)Cc1nc(-c2ccc(C)cc2)oc1C	Sm TGR inh 25.1µM, Vaccinia mCherry inconclusive
COc1cc2ccc(=O)oc2cc1O	FMDV inh inconclusive
CCN(c1ccc(C)cc1C)S(=O)(=O)c1nnc(NC(=O)c2ccco2)s1	Sm TGR inh 50.1µM (no result: Vaccinia mCherry, VACV Venus inh)
COc1ccc([C@]23Cc4cc(C#N)ccc4C(O2)c2c(cc(-c4ccccc4)oc2=O)O3)cc1	none (no result: FMDV inh, HCMV inh, HCV inhibitor, Vaccinia mCherry, VACV Venus inh)
COc1cc(NC(=O)c2cccnc2Sc2ccc(C)c(C)c2)cc(OC)c1OC	none
CCS(=O)(=O)n1nc(-c2ccc(C)cc2)nc1N	none
CCCc1c(C(=O)NNc2cccc(Cl)c2)cnn1-c1ccccc1	HCMV inh inconclusive, HCV inhibitor inconclusive (no result: Vaccinia mCherry, VACV Venus inh)
Cc1cccc(CCNC(=O)C2CCN(S(=O)(=O)c3ccccc3)CC2)c1	HCMV inh -68
COc1cccc(/C=C/C(=O)OCC(=O)Nc2ccc3[nH]c(=O)[nH]c3c2)c1OC	none
CC(NC(=O)Nc1ccc(Cl)cc1)c1ccccc1 (stereo not given)	none (no result: Vaccinia mCherry, VACV Venus inh)
COCCCN1CC(=O)N2C(c3ccc(C)cc3)c3[nH]c4ccccc4c3C[C@H]2C1=O (stereo not given in full)	none
CC(C(=O)NCC(=O)Nc1ccc(F)c(F)c1F)N1CCN(c2ccc(O)cc2)CC1 (stereo not given)	Sm TGR inh inconclusive (no result: Vaccinia mCherry, VACV Venus inh)
COc1ccccc1NS(=O)(=O)c1cc(NC(=O)c2[nH]c(C)c(C(C)=O)c2C)ccc1N1CCOCC1	HCMV inh -90, HCV inhibitor inconclusive (no result: Vaccinia mCherry, VACV Venus inh)
O=C(c1ccc2c(c1)OCO2)N(Cc1ccco1)C1(C(=O)NC2CCCCC2)CCCCC1	HCV inhibitor 10µM (no result: Vaccinia mCherry, VACV Venus inh)
Cc1ncc(CN2CCCC(C(=O)c3cccc(OC(C)C)c3)C2)s1 (stereo not given)	FMDV inh inconclusive, HCMV inh -69, HCV inhibitor inconclusive (no result: Vaccinia mCherry, VACV Venus inh)
O=C1COc2ccc(S(=O)(=O)NCCc3ccccc3)cc2N1	none
Cc1ccc(F)c(NC(=O)Nc2ccc3snnc3c2)c1	HCMV inh -105.9 (no result: HCV inhibitor)
CC1Sc2ccc(S(=O)(=O)N3CCC(C(=O)NCCc4ccccc4)CC3)cc2NC1=O (stereo not given)	HCV inhibitor inconclusive
O=C(CCC(=O)N(CC(=O)NC1CCCCC1)c1ccc2c(c1)OCCO2)Nc1ccccn1	none (no result: FMDV inh, HCMV inh, HCV inhibitor, Vaccinia mCherry, VACV Venus inh)
COc1ccc(/C=C/c2ccc3ccccc3[n+]2C)cc1OC	VACV Venus inh inconclusive (no result: HCMV inh)
Cc1ccc(CN(C)C(=O)c2ccc(S(=O)(=O)N3CCCCCC3)cc2)o1	Sm TGR inh 50.1µM
Cc1ccccc1-n1c(/C=C/c2ccc(N(C)C)cc2)nc2ccccc2c1=O	HCMV inh -82 (no result: HCV inhibitor)
Cc1cc(NC(=O)CSc2nnc(C3COc4ccccc4O3)n2C)no1 (stereo not given)	HCMV inh -78.1
COc1cccc2sc(Nc3nc4ccc(NC(C)=O)cc4s3)nc12	HCMV inh -83, HCV inhibitor 4.5µM
CN(CC(=O)Nc1ccc(OC(F)(F)F)cc1)C(=O)Cc1cccs1	none (no result: Sm TGR inh, Vaccinia mCherry, VACV Venus inh)
CSc1nc(Cl)c(C#N)c(-c2ccc(C)cc2)n1	HCMV inh inconclusive (no result: FMDV inh)
COc1cccc(-c2nc(CS(=O)(=O)CC(=O)NCCc3ccc(OC)cc3OC)c(C)o2)c1	Sm TGR inh 25.1µM!, HCV inhibitor inconclusive
CC1=C(/C=C/C(C)=C/C=C/C(C)=C/C(=O)Nc2ccc(O)cc2)C(C)(C)CCC1	FMDV inh inconclusive, HCMV inh -77, HCV inhibitor 6.3µM, Vaccinia mCherry inconclusive, VACV Venus inh inconclusive
CCN(CC)CCNC(=O)c1ccc(NC(=O)c2cn(-c3ccc(F)cc3)nc2-c2cccc(OC)c2)cc1	HCMV inh -66, HCV inhibitor inconclusive
COC(=O)C1=C(C)N(CC2CC2)C(=NCc2cccc(C(F)(F)F)c2)N[C@H]1c1ccccc1	FMDV inh inconclusive, HCV inhibitor inconclusive (no result: HCMV inh)
CC(=O)Nc1ccc(NC(=O)c2c([N+](=O)[O-])cnn2C)cc1	none
CCOC(=O)c1cc(C)n(Cc2ccc(OCC)c(OC)c2)c1C	FMDV inh inconclusive, HCV inhibitor 11µM (no result: Vaccinia mCherry, VACV Venus inh)
O=C(Nc1ccc2c(c1)C(N1CCOCC1)c1ccccc1-2)C(F)(F)F (stereo not given)	none (no result: Sm TGR inh)
Cc1ccc(Cl)cc1N1CCN(C(=O)CCCCCn2c(=O)[nH]c3ccccc3c2=O)CC1	none (no result: HCV inhibitor)
Cc1ccc(-n2nnnc2SCn2nnc3ccccc3c2=O)c(C)c1	FMDV inh inconclusive, HCMV inh -85.9, HCV inhibitor inconclusive (no result: Vaccinia mCherry, VACV Venus inh)
Cc1cccc(N2CCN(C(=O)c3ccc(CNc4c(N5CCC(C)CC5)c(=O)c4=O)cc3)CC2C)c1 (stereo not given)	FMDV inh inconclusive, HCMV inh -60.5, HCV inhibitor inconclusive, VACV Venus inh inconclusive
O=C(Nc1ccc(F)cc1)Nc1ccc2snnc2c1	HCMV inh -75.1 (no result: HCV inhibitor)
